{
  "source": "PubChem BioAssay",
  "data": [
    {"system": "Human papillomavirus type 1a E7 protein (residues 1-88)", "assay": "HPV1a E7 small-molecule binders, primary screen, biochemical, small-molecule microarray, residues 1-88, 635 nm (AID 1129)", "details": "small-molecule microarray binding, fluorescence 635 nm; higher = more signal", "values": [
      {"compound": "CCN1C(=O)[C@H]2[C@H]3[C@H](O)[C@H](O)CC(=NOCC=C(C)CCC=C(C)C)[C@H]3CC[C@H]2C1=O", "composite z-score": 1.1},
      {"compound": "O=C1[C@H]2[C@H]3[C@H](O)[C@H](O)CC(=NOCc4ccccc4)[C@@H]3CC[C@H]2C(=O)N1C1CCCCC1", "composite z-score": -0.0419},
      {"compound": "CC(C)=CCCC(C)=CCON=C1[C@H]2CCn3c(=O)n(Cc4cc5c(cc4Cl)OCO5)c(=O)n3[C@H]2[C@H](O)[C@@H]2O[C@H]12", "composite z-score": 0.349},
      {"compound": "CCCNC(=O)OC[C@H]1O[C@H](CCON=C[C@@H](OC)[C@H](C)C=CCC(=O)OC)C=C[C@@H]1Oc1ccc(OC)cc1", "composite z-score": -0.0259},
      {"compound": "COC(=O)[C@H](C)NC(=O)[C@@H](C)CO", "composite z-score": 1.2},
      {"compound": "C=CCOC(=O)[C@H]1[C@@H]2C(=O)O[C@@H](c3ccccc3)[C@@H](c3ccccc3)N2[C@@H](c2ccc(OCCOC(=O)[C@H]3C[C@H]4C(=O)N5CCC[C@H]5C(=O)N4[C@H]3c3cccc(OCCO)c3)cc2)[C@]12C(=O)Nc1ccc(I)cc12", "composite z-score": 1.25},
      {"compound": "CCCCC(=C=CC[C@H](O)c1ccccc1OCCO)C[C@H](O)COCc1ccccc1", "composite z-score": -0.138},
      {"compound": "COc1ccc(-c2ccc3c(n2)CCCN3CC(O)CN2CCCc3nc(C)c(C)cc32)cc1", "note": "(stereo not drawn)", "composite z-score": 0.478},
      {"compound": "C[C@H]1Cc2c(-c3ccccc3)nc3c(c2CO1)CN(CCOc1ccccc1)CC3", "composite z-score": 0.576}
    ]},
    {"target": "Focal adhesion kinase 1 (Homo sapiens) (UniProt Q05397)", "sequence (Q05397 whole entry, looked up)": "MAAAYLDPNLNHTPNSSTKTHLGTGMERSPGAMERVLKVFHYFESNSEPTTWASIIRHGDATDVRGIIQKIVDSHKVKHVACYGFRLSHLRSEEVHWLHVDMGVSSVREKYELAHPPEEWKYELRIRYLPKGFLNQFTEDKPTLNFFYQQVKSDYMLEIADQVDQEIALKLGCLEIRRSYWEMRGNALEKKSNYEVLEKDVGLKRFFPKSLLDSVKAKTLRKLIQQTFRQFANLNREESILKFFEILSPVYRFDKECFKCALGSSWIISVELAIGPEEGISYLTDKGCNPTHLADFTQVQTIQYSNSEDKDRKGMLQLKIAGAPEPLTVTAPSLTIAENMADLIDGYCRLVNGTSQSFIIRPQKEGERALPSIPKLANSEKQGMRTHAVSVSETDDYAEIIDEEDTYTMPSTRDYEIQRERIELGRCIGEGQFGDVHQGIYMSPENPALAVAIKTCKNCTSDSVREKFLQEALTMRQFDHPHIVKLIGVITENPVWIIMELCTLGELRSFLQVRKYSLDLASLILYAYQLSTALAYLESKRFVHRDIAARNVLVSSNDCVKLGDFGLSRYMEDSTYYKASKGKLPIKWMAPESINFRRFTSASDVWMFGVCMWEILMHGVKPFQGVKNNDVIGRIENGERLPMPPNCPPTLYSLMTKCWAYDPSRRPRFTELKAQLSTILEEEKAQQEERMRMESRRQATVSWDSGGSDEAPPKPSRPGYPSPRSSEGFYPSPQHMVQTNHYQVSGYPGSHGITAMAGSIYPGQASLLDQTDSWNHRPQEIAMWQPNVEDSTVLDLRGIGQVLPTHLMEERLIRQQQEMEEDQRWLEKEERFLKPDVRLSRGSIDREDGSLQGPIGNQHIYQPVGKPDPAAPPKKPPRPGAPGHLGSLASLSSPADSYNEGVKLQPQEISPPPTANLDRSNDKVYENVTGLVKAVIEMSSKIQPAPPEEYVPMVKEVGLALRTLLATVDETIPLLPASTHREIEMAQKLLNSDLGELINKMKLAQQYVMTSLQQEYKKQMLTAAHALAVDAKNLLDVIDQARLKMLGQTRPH", "assay": "small-molecule microarray binders of FAK, primary screen, biochemical, 635/667 nm fluorescence, BSA, DTT (AID 1130);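 also: composite of spot emission at 667 nm and signal to noise over triplicate slides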", "details": "PTK2 binding, 635 nm fluorescence, higher = more signal", "values": [
      {"compound": "C=CC[C@@H]1C=C[C@H](ON=C2c3cc(OC)ccc3O[C@H](c3cccc(OC)c3)[C@H]2O)[C@@H](CO)O1", "composite z-score": 0.374},
      {"compound": "COCCOC(=O)N1C(=O)[C@@]2(c3cc(C#CCNC(N)=O)ccc31)[C@H](c1ccc(O)cc1)N1[C@H](c3ccccc3)[C@H](c3ccccc3)OC(=O)[C@H]1[C@@H]2C(=O)N1CCCCCCC1", "composite z-score": 0.14},
      {"compound": "CC(C)(C)N1C(=O)[C@H]2[C@H]3[C@H](O)[C@H](O)CC(=NOCc4ccccc4)[C@@H]3CC[C@H]2C1=O", "composite z-score": -0.0913},
      {"compound": "O=C1C[C@]2(c3ccc([N+](=O)[O-])cc3)C(=O)N(CCN3CCOCC3)c3cc(CO)ccc3[C@H]2N1CC12CC3CC(CC(C3)C1)C2", "composite z-score": 0.0816},
      {"compound": "CC[C@@H](c1ccccc1)n1c(=O)n2n(c1=O)[C@H]1[C@H](O)[C@@H]3O[C@@H]3C(=NOCC(C)C)[C@H]1CC2", "composite z-score": -0.267},
      {"compound": "O=C1[C@H]2[C@H]3[C@H](O)[C@H](O)CC(=NO[C@@H]4O[C@H](CO)[C@@H](O)[C@H](O)[C@H]4O)[C@@H]3CC[C@H]2C(=O)N1Cc1ccc2c(c1)OCO2", "composite z-score": 0.293},
      {"compound": "CC(C)=C1C(=O)C(c2ccccc2)=C2CN3C(=O)N(CCc4ccccc4)C(=O)[C@]3(Cc3ccc(F)cc3)[C@H]21", "composite z-score": -0.0639},
      {"compound": "CO[C@@H]1COC(=O)CCC[C@@H](C)[C@H](OC)COC(=O)[C@H](Cc2ccccc2)NC(=O)CC=C[C@H]1C", "composite z-score": -0.268},
      {"compound": "Cc1ccc(F)cc1S(=O)(=O)N[C@@H]1CCN(Cc2ccc(CC(C)C)cc2)C1", "composite z-score": 0.132},
      {"compound": "CC(C)[Si]1(C(C)C)O[C@@H](c2ccccc2)c2cc(C3CC3)nc(-c3ccccc3)c21", "composite z-score": -0.925},
      {"compound": "COC(=O)[C@@]1(Cc2ccc(F)cc2)[C@H]2c3cc(C(=O)N(C)C)n(Cc4ccc(OC)c(OC)c4)c3C[C@H]2CN1C(=O)c1ccccc1", "composite z-score": 1.71},
      {"compound": "CCOC(=O)CCN1C(=O)[C@H]2[C@H]3[C@H](O)C=CC(=O)[C@@H]3CC[C@H]2C1=O", "composite z-score": 0.122},
      {"compound": "C[C@H](c1ccccc1)N1C(=O)[C@H]2[C@@H]3C(=CC[C@H]2C1=O)C(=O)[C@H]1O[C@H]1[C@H]3O", "composite z-score": 0.204},
      {"compound": "CS(=O)(=O)CCOC(=O)C1=CC(CCCO)=CC(c2cccs2)N(Cc2cccc(OC(F)(F)F)c2)C=C1C(=O)OCCS(C)(=O)=O", "note": "(stereo not drawn)", "composite z-score": 0.905},
      {"compound": "O=C1[C@H]2[C@H]3[C@H](O)[C@H](O)CC(=NO[C@@H]4O[C@H](CO)[C@@H](O)[C@H](O)[C@H]4O)[C@H]3CC[C@H]2C(=O)N1Cc1ccc2c(c1)OCO2", "composite z-score": 0.0254},
      {"compound": "Cc1cc2c(nc1C)CCCN2CC(C)ON=C1[C@H]2CCn3c(=O)n(-c4ccccc4)c(=O)n3[C@H]2[C@H](O)[C@@H]2O[C@H]12", "note": "(stereo partly drawn)", "composite z-score": 0.515},
      {"compound": "Cc1cc(C)c(-c2cc([C@H](C)ON=C3[C@H]4CCn5c(=O)n(-c6ccccc6)c(=O)n5[C@H]4[C@H](O)[C@@H]4O[C@H]34)on2)c(C)c1", "composite z-score": 0.422},
      {"compound": "COc1ccc([Si](C)(C)[C@@H]2[C@@H](CCO)O[C@]3(C(=O)N(Cc4ccc(NC(C)=O)cc4)c4ccccc43)[C@H]2C)cc1", "composite z-score": 0.11},
      {"compound": "c1ccc(C2NCCc3c2[nH]c2ccccc32)cc1", "note": "(stereo not drawn)", "composite z-score": -0.0707}
    ]}
  ]
}
